# About 14,000 (4.5%) of roughly 310,000 compounds showed an effect of 50% or more. Effects have a minus sign here. Many of the other results were omitted from the sample, so strong results are more common in it than they were.
# Biological target: human ether-à-go-go-related gene (hERG) potassium channel (human, UniProt Q12809)
# Assay: primary screen, population patch clamp on CHO cells stably expressing hERG; higher = less effect of the substance
# 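Note: peak tail current of the secondary pulse compared with the same well before compound.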
# human ether-à-go-go-related gene (hERG) potassium channel, sequence (Q12809 whole entry, looked up): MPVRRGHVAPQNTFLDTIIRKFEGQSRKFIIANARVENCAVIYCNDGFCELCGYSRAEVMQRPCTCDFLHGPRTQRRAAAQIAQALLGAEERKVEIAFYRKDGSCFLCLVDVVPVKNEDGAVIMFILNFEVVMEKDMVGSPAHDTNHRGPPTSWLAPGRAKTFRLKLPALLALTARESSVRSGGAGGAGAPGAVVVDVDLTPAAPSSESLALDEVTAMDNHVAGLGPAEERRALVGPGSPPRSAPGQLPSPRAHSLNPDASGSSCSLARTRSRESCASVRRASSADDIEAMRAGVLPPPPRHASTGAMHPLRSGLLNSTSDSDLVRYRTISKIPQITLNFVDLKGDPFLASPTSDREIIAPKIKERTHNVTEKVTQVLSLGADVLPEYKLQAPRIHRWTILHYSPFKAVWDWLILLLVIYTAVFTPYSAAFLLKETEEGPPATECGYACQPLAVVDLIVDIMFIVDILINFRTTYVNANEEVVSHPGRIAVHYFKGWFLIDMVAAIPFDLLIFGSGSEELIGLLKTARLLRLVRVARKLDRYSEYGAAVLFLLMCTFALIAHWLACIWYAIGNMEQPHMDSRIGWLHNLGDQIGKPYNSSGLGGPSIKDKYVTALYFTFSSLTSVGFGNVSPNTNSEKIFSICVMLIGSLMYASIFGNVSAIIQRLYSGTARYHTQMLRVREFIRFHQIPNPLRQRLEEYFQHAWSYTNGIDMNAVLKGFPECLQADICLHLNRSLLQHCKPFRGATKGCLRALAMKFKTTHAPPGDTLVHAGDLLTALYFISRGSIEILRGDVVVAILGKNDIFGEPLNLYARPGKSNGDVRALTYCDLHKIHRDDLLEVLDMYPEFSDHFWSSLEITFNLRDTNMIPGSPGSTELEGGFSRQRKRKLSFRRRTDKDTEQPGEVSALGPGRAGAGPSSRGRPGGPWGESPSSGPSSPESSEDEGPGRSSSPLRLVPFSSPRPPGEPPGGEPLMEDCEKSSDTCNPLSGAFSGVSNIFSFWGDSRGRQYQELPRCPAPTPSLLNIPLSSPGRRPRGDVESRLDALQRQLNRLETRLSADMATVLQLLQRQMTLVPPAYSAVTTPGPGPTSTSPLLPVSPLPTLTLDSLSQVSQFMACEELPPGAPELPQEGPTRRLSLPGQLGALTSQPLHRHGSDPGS
row,SMILES,"hERG current change (%, negative = inhibition) at 10uM [%]"
1,CCCS(=O)(=O)N1CCC(C(=O)NCCN2CCC(Cc3ccccc3)CC2)CC1,-57.6
2,CCN1CCN(CC(=O)c2c[nH]c3ccc(C)cc23)CC1,-4.16
3,O=C(/C=C/C=C/c1ccc2c(c1)OCO2)N1CCCCC1,-8.23
4,O=C(CCc1nc(-c2ccc(Cl)cc2)no1)NCc1ccccc1CN1CCOCC1,-65.5
5,CCCNC(=O)c1csc(Nc2cccc3ccccc23)n1,-30
6,CCOC(=O)C1CCCN(C(=O)C(=O)Nc2ccc3nc4n(c(=O)c3c2)CCCCC4)C1 (stereo not drawn),-1.21
7,CCCCCn1c(SCC(=O)OCC)nc2cc(C(=O)NCc3ccco3)ccc2c1=O,2.51
8,CC(=O)Nc1ccc(NC(=O)c2ccc(COc3ccccc3Br)o2)cc1,17.1
9,O=C(CN1CCN(S(=O)(=O)c2ccc(Br)cc2)CC1)N/N=C/c1ccncc1,-70.6
10,O=C(NCCc1ccccc1)c1ccc2c(c1)OCCCO2,17.4
11,C[n+]1cn(Cc2ccc(C#N)cc2)c2ccccc21.[Cl-],2.75
12,Cl.Clc1ccc(CSC2=NCCCN2)cc1Cl,-18.2
13,CCOCCCNCc1cc(Br)ccc1OCC.Cl,-55.5
14,O=C(NN1CCOCC1)c1ccc(F)cc1,1.47
15,COc1ccc(CN2CCC(n3nccc3NC(=O)C3CC3)CC2)cc1O,-58.8
16,CCOc1ccc(-n2c(SCc3nc(-c4ccc(C)cc4)no3)nnc2-c2ccncc2)cc1,-73.2
17,O=C(NC1CC1)C1CCN(C2CCN(C(=O)c3c(F)cccc3Cl)CC2)CC1,13.3
18,CCOC(=O)c1ccc2c(c1)n(Cc1ccccc1)c(C)[n+]2CC.[O-][Cl+3]([O-])([O-])[O-],-7.56
19,COc1ccc(C(=O)C2CCCN(Cc3ccc4nonc4c3)C2)c(C)c1 (stereo not drawn),-20.3
20,O=C(CN(Cc1ccccc1)C(=O)c1csnn1)NCCc1ccccc1,-18.9
21,O=C1C2CCCN2C(c2ccccc2)N1c1nccs1 (stereo not drawn),17.7

row,SMILES,"hERG current change (%, negative = inhibition) at 10uM [%]"
1,Cc1ccc(-n2c(C)nnc2SCC(=O)N2CCOCC2)cc1,21.9
2,O=C(NCc1ccccc1)Nc1cccn(Cc2ccccc2)c1=O,10.4
3,CCCN(CC1CC1)C(=O)COC(=O)c1oc2ccc(OCC)cc2c1C,-27.8
4,CCN(C(=O)c1ccccc1F)c1nc(-c2ccc(OC)cc2)cs1,22.8
5,CN1CCc2c(sc3c2c(NCc2ccco2)nc2nnnn23)C1,-71.8
6,Cn1c(=O)c(=O)n(C)c2cc(N3CCCC3)c(NS(=O)(=O)c3ccc(F)cc3)cc21,-16.2
7,Cc1cc(=O)c(C(=O)O)nn1-c1cccc(C(F)(F)F)c1,-74.6
8,COc1ccc(CNS(=O)(=O)CCNC(=O)c2ccccc2)cc1,-4.36
9,COc1cc2ncc(C(=O)c3ccccc3)c(N3CCN(Cc4ccccc4)CC3)c2cc1OC,-12.9
10,CCCCN(CC)C(=O)c1cc2cc3ccc(Cl)cc3nc2o1,-9.93
11,Nc1ccc(N=Nc2ccccc2O)c(N)c1,10.9
12,CC(C)c1ccc(NNC(=O)C2CCC2)cc1,3.84
13,CSc1cccc(CN2CCC(CO)(Cc3ccccc3)CC2)c1,-44.8
14,CCN1CCN(C(c2ccccc2)c2nnnn2Cc2ccc3c(c2)OCO3)CC1.Cl (stereo not drawn),-39.1
15,Cc1ccc(Oc2ccc(C(=O)NC3CCSC3=O)cn2)cc1 (stereo not drawn),12
16,COc1ccc(/C=C2\C(=O)NCC(=O)N2Cc2ccccc2)cc1,4.69
17,Cl.OC(c1cc(C(F)(F)F)nc2c(C(F)(F)F)cccc12)C1CCCCN1 (stereo not drawn),-12.4
18,Cc1cccn2c(CN(C)C3CCOC3)c(C(=O)N3CCCCC3)nc12 (stereo not drawn),32.3
19,COC(=O)C1=C(C(=O)OC)[C@@H]2N(C)c3ccccc3[C@@]23C[C@@H](C(=O)OC)N(C(=O)COCc2ccccc2)C3=N1,-9.16
20,C=CCNC(=O)N1CCc2[nH]c3ccc(F)cc3c2C1,6.56
21,COc1ccc(CCn2c(-c3ccco3)nc3nc4ccccc4nc32)cc1,-3.77

row,SMILES,"hERG current change (%, negative = inhibition) at 10uM [%]"
1,Cc1nn(C)c2c(=O)c(=O)c2n(C)[nH]1,18
2,Cc1cc(C(=O)N2CCN(c3ccccc3)CC2)c(C)o1,-1.46
3,CC(NC(=O)C1CCN(S(=O)(=O)c2cc([N+](=O)[O-])ccc2Cl)CC1)c1ccccc1 (stereo not drawn),11.5
4,COc1ccccc1NS(=O)(=O)c1ccc2c(c1)NC(=O)CC(=O)N2,14.5
5,O=C(CCN1C(=O)/C(=C\c2cccc(Br)c2)SC1=S)NCCCN1CCOCC1,-63.4
6,O=c1[nH]c2ccc(Cl)cc2c(-c2ccccc2)c1N1CCOCC1,2.46
7,CCn1ccc(C(=O)NC2=NCCS2)n1,-3.73
8,Cc1cnn(Cc2cccnc2)c1N,8.46
9,Cl.OC(COc1ccc(Br)cc1)CN1CCOCC1 (stereo not drawn),-0.178
10,O=C(COc1ccc(-n2ccnc2)cc1)Nc1cccc(F)c1,-54.6
11,O=C1c2ccc3c4c(ccc(c24)C(=O)N1c1cccc(O)c1)C(=O)N(c1cccc(O)c1)C3=O,8.86
12,CC(=O)c1cn(C)c(=O)n(C)c1=O,4.7
13,O=C1NCC(O)=C1C=NC12CC3CC(CC(C3)C1)C2 [4246017],12.6
14,C#CCOc1ccccc1CNC1CCN(Cc2ccccc2)CC1.O=C(O)C(=O)O,-29.3
15,O=C(NCCCN1CCCCCC1)c1cc2c(=O)oc3ccccc3c2s1,-60.5
16,CCOC(=O)C1CCN(CC(C)(C)NS(=O)(=O)c2ccc(C)cc2)CC1,-4.95
17,CN(C)CCCN(C(=O)c1ccco1)c1nc2ccc(Br)cc2s1.Cl,-71.8
18,Cc1ccc(CNC(=O)c2ccccc2-n2cnnn2)cc1,9.73
19,Cc1nn(CCC#N)c(NC(=O)c2ccccc2)c1P(=O)(Nc1ccc(Br)cc1)N1CCOCC1 (stereo not drawn),20.6
20,O=C(NCCN1CCOCC1)c1cnn2c(-c3ccccc3)cc(-c3ccccc3)nc12,-72.5
21,CCCN=C(C)c1c(-c2ccccc2)[nH]n(-c2nc3ccccc3s2)c1=O,-7.79

row,SMILES,"hERG current change (%, negative = inhibition) at 10uM [%]"
1,Cc1cccc(N2CCN(CC(=O)NCc3ccc(Cl)cc3)CC2)c1C,-29.2
2,O=C(c1ccc2c(c1)N(Cc1ccccc1)CCS2)N1CCC2(CC1)OCCO2,-56.1
3,COc1cc(OC)cc(-c2c(-c3ccc(F)cc3)c3cc(-c4ccc5cc[nH]c5c4)ccc3n2C)c1,14.2
4,Cc1nn(-c2ccccc2)c2[nH]c(=O)c(CNCc3ccc4c(c3)OCO4)cc12,-28.7
5,COc1ccc(OC)c(N)c1.Cl,20.5
6,Cc1noc(C)c1COc1cccc(C(=O)NCc2ccccc2Cl)c1,-11.3
7,CC(C)N(Cc1ccccc1)C(=O)CN1C(=O)COc2ccc(S(=O)(=O)NC3CCCC3)cc21,-36.1
8,CS(=O)(=O)N1CCC(C(=O)Nc2ccc(C(F)(F)F)cc2)CC1,12.4
9,COc1ccc2[nH]c3c(=O)n(CCN4CCOCC4)cnc3c2c1,-2.38
10,O=C(CCCC(=O)N(c1ccc2c(c1)OCCO2)C(C(=O)NC1CCCCC1)c1ccc(F)cc1)Nc1ccccn1 (stereo not drawn),10
11,O=C(COC(=O)c1ccc(F)cc1F)Nc1ccc2[nH]c(=O)[nH]c2c1,10.3
12,COC(=O)c1cc2sccc2n1CC(=O)Nc1ccc(OC)c(OC)c1OC,-1.08
13,CNCC[C@H](Oc1cccc2ccccc12)c1cccs1,-37.8
14,O=C(CN1C2CCCC1CC(NC(=O)c1ccco1)C2)Nc1ccccc1 (stereo not drawn),-45.2
15,OCC[C@@H]1C[C@H](O)[C@@H](O)[C@]2(CCCCO2)O1,21.2
16,O=C(C1COc2ccccc2O1)N1CCN(c2nc3c(F)cc(F)cc3s2)CC1 (stereo not drawn),-16.6
17,COc1cccc(CN(CC(=O)NCC2CCCO2)C(=O)CNS(=O)(=O)c2ccccc2)c1 (stereo not drawn),7.52
18,Cc1[nH]n(-c2ccc([N+](=O)[O-])cc2)c(=O)c1C=NCCc1c(C)[nH]c2ccccc12,1.38
19,Cc1ccc(Cc2nnc(SCC(=O)Nc3ccc(C)cc3C)[nH]c2=O)cc1,5.33
20,O=C(Nc1ccccc1N1CCCC1)c1ccc([N+](=O)[O-])cc1Cl,-21.5
21,Cc1cccc(N/C=C/C(=C(C#N)C#N)N(C)C)c1,-24.5
